# Results from PubChem BioAssay (NCATS).
# Records with an inconclusive call do not appear. Values without a mark were called inactive. Activity calls are given as the source filed them. Calls come from the whole dose curve; as a rule, active = well fitted cell-killing curve with a large enough effect; inconclusive = small, poorly fitted or top-dose-only effect, or effect the other way; inactive = no such curve, though single readings can be large or run the other way.
# Experiment: Quantitative High-Throughput drug screen in 47 multiple myeloma cell lines against the NCATS MIPE library collection: KMS12BM_JCRB cell viability assay (AID 1918971); note: nearly all actives have a fitted effect of over 35% in size
# Conditions: KMS12BM myeloma viability, CellTiter-Glo ATP, 48 h; series mostly up to 45.8 µM; viability, % of DMSO: at the top concentration
# Excerpt: PI: Beverly A. Mock Ph.D.
# Laboratory of Cancer Biology and Genetics,
# Center for Cancer Research, National Cancer Institute,
# National Institute of Health, Bethesda, Maryland
# Drug resistance and disease progression are common in multiple myeloma (MM) patients, underscoring the need for new therapeutic combinations. […] We hypothesized that effective combinations would reduce MYC expression and enhance p16 activity. […] These preclinical data identify potentially useful drug combinations for evaluation in drug-resistant MM and reveal potential mechanisms of combined drug sensitivity.
# Described herein is the primary MIPE qHTS used to cherrypick compounds. Validated compounds were then further tested for potential synergistic activiy.
# [1] Peat TJ, Gaikwad SM, Dubois W, Gyabaah-Kessie N, Zhang S, Gorjifard S, Phyo Z, Andres M, Hughitt VK, Simpson RM, Miller MA, Girvin AT, Taylor A, Williams D, D'Antonio N, Zhang Y, Rajagopalan A, Flietner E, Wilson K, Zhang X, Shinn P, Klumpp-Thomas C, McKnight C, Itkin Z, Chen L, Kazandijian D, Zhang J, Michalowski AM, Simmons JK, Keats J, Thomas CJ, Mock BA. Drug combinations identified by high-throughput screening promote cell cycle transition and upregulate Smad pathways in myeloma. Cancer Lett. 2023 Aug 1;568:216284. doi: 10.1016/j.canlet.2023.216284. Epub 2023 Jun 24. PMID: 37356470; PMCID: PMC10408729.
# SEQUENCE No. (e.g., 1, 2, 3, etc.); […] (e.g., Cells, Incubation, Reagent, etc.); VALUE and DESCRIPTION.
# 1; Cells; 5 uL; white, solid bottom 1536-well Greiner assay plate.
# 2; Compounds; 23 nL; Kalypsis pin tool (Wako USA) equipped with a 1536-well pin head to transfer to the assay plates.
# 3; Incubation; 48 hours; 37C incubation.
# 4; Reagent;5uL; CellTiter Glo (Promega).
# 5; Detector; 425V; Luminescence; Viewlux PerkinElmer.
# NOTES (numbers refer to Sequence numbers above)
# 1. The cell-based screening methods employed in this study were like those previously published. Briefly, the corresponding myeloma cell lines were screened in 1,536-well plates with 500 cells, 5-uL per well for inhibition of cell viability (assessed by measuring ATP levels with CellTiterGlo).
# 2. NCATS MIPE 4.0 library of approved and investigational drugs were added using the Kalypsis pin tool. Wells treated with DMSO only for 100% viability and media only wells for 0% viability were used as controls.
# 3. The assay plates were covered and incubated for 48 hours in a 37C, 5% CO2 incubator with controlled humidity.
# 4. After 48 hours, CellTilter-GloTM luminescent substrate mix (Promega) reagent was added to the assay plate and plates we incubated for 5 min at room temperature.
# 5. Signal was measured as median relative luminescence units on a ViewLux (PerkinElmer) multiplate reader.
# [1] Heske CM, Davis MI, Baumgart JT, Wilson K, Gormally MV, Chen L, Zhang X, Ceribelli M, Duveau DY, Guha R, Ferrer M, Arnaldez FI, Ji J, Tran HL, Zhang Y, Mendoza A, Helman LJ, Thomas CJ. Matrix Screen Identifies Synergistic Combination of PARP Inhibitors and Nicotinamide Phosphoribosyltransferase (NAMPT) Inhibitors in Ewing Sarcoma. Clin Cancer Res. 2017 Dec 1;23(23):7301-7311. doi: 10.1158/1078-0432.CCR-17-1121. Epub 2017 Sep 12. PMID: 28899971; PMCID: PMC6636827.
# Potency is the fitted concentration of half-maximal effect.
SMILES,Potency,"viability, % of DMSO [%]"
CC(C)(C)OC(=O)Nc1ccc(-c2cc(C(=O)NCCCCCCC(=O)NO)no2)cc1,1.66 µM (active),–
C1=CCOCc2cc(ccc2OCCN2CCCC2)Nc2nccc(n2)-c2cccc(c2)OCC1,7.43 µM (active),–
Cn1c(=O)n(-c2ccc(C(C)(C)C#N)cc2)c2c3cc(-c4cnc5ccccc5c4)ccc3ncc21,0.0132 µM (active),–
CC(C)c1ccccc1Cc1cc(C(=O)Nc2ccc(S(=O)(=O)c3ccccc3C(C)(C)C)cc2)c(O)c(O)c1O,3.72 µM (active),–
CNC(=O)c1ccc(N2C(=S)N(c3cnc(C#N)c(C(F)(F)F)c3)C(=O)C23CCC3)cc1F,13.2 µM (active),–
Cn1c2ccccc2c2c3c(c4c5ccccc5n(CCC#N)c4c21)CNC3=O,16.6 µM (active),–
Nc1ccc(C(=O)c2cc3c(ccc4ccccc43)[nH]2)cc1,2.64 µM (active),–
C[C@@H](Oc1cc(-c2cnn(C3CCNCC3)c2)cnc1N)c1c(Cl)ccc(F)c1Cl,16.6 µM (active),–
NC(=O)c1c(OCc2c(F)cc(Br)cc2F)nsc1NC(=O)NCCCCN1CCCC1,18.7 µM (active),–
C=CC(=O)Nc1cc2c(Nc3ccc(F)c(Cl)c3)ncnc2cc1C#CC(C)(C)N1CCN(C)CC1,0.332 µM (active),–
Nc1nc(Nc2ccc(S(N)(=O)=O)cc2)nn1C(=O)c1c(F)cccc1F,5.9 µM (active),–
Cc1nc(Nc2n[nH]c3c2CN(C(=O)N[C@H](CN(C)C)c2ccccc2)C3(C)C)c2sccc2n1,0.743 µM (active),–
CCc1c2c(nc3ccc(O)cc13)-c1cc3c(c(=O)n1C2)COC(=O)[C@]3(O)CC,0.0662 µM (active),–
CC1=C(CO)C(=O)O[C@@H]([C@@H](C)[C@H]2CC[C@H]3[C@@H]4C[C@H]5O[C@]56[C@@H](O)C=CC(=O)[C@]6(C)[C@@H]4CC[C@]23C)C1,0.372 µM (active),–
C=C1C(=CC=C2CCC[C@]3(C)[C@@H]([C@H](C)C=C[C@H](C)C(C)C)CC[C@@H]23)C[C@@H](O)C[C@@H]1O,1.87 µM (active),–
COC(=O)[C@]12CCC(C)(C)C[C@@H]1[C@@H]1C(=O)C=C3[C@@]4(C)C=C(C#N)C(=O)C(C)(C)[C@@H]4CC[C@@]3(C)[C@]1(C)CC2,0.526 µM (active),–
CCN(CC)CCNC(=O)c1ccc2nc(-c3ccccc3)c(-c3ccc(CN4CCC(n5c(=O)[nH]c6ccccc65)CC4)cc3)nc2c1,16.6 µM (active),–
CC(C)C[C@H](NC(=O)CNC(=O)c1cc(Cl)ccc1Cl)B(O)O,0.132 µM (active),–
O=C(CCCCCCC(=O)Nc1ccc([C@H]2O[C@@H](CSc3nc(-c4ccccc4)c(-c4ccccc4)o3)C[C@@H](c3ccc(CO)cc3)O2)cc1)NO,11.8 µM (active),–
Nc1ncnc2c1c(-c1cnc3[nH]ccc3c1)nn2C1CCCC1,0.743 µM (active),–

SMILES,Potency,"viability, % of DMSO [%]"
CC(C)=CCCC(C)=CCCC(C)=CCSc1ccccc1C(=O)O,1.66 µM (active),–
O=C(Nc1nc2cccc(-c3ccc(CN4CCS(=O)(=O)CC4)cc3)n2n1)C1CC1,7.43 µM (active),–
COc1cc2c(cc1-c1c(C)noc1C)ncc1[nH]c(=O)n([C@H](C)c3ccccn3)c12,0.833 µM (active),–
C#Cc1cccc(Nc2ncnc3cc(OC)c(OCCCCCCC(=O)NO)cc23)c1,0.0662 µM (active),–
CC[C@H]1CN2CCc3cc(OC)c(OC)cc3[C@H]2C[C@@H]1C[C@@H]1NCCc2cc(OC)c(OC)cc21,0.209 µM (active),–
Cn1c2cc(S(C)=O)sc2c2cnn(Cc3cccc(N)c3)c(=O)c21 (stereo not given),–,107
CC[C@@H]1C(=O)N(C)c2cnc(Nc3ccc(C(=O)NC4CCN(C)CC4)cc3OC)nc2N1C1CCCC1,0.0235 µM (active),–
COc1ccc(C(=O)CC2(O)C(=O)Nc3c(Cl)ccc(Cl)c32)cc1 (stereo not given),2.09 µM (active),–
CC(C)(C)c1cc(NC(=O)Nc2ccc(-c3cn4c(n3)sc3cc(OCCN5CCOCC5)ccc34)cc2)no1,16.6 µM (active),–
Cn1cc(-c2ccncc2)c(-c2ccc(OCc3ccc4ccccc4n3)cc2)n1,18.7 µM (active),–
OCCCNc1cc(-c2ccnc(Nc3cccc(Cl)c3)n2)ccn1,0.132 µM (active),–
CC(C)(O)CCc1ccc(OCc2cc(-c3cccc(OC(F)F)c3)c3ncccc3c2)cc1,–,131
COC(=O)c1ccc2c(C(=Nc3ccc(N(C)C(=O)CN4CCN(C)CC4)cc3)c3ccccc3)c(O)[nH]c2c1,16.6 µM (active),–
Cc1ccc(C(N)=O)cc1Nc1nccc(-c2cn(C(C)C)c3cnccc23)n1,16.6 µM (active),–
CN1CCN(c2cc(C(=O)Nc3ccc4c(c3)-c3c(c(C(N)=O)nn3-c3ccc(F)cc3)CC4)c(Cl)cn2)CC1,23.5 µM (active),–
COc1cc2c(Oc3ccc4[nH]c(C)cc4c3F)ncnc2cc1OCCCN1CCCC1,29.6 µM (active),–
O=C(CCCCCCNC(=O)c1cnc(N(c2ccccc2)c2ccccc2)nc1)NO,2.96 µM (active),–
O=C(NCCS(=O)(=O)c1ccc(C(F)(F)F)cn1)c1ccc(Cl)cc1,0.0235 µM (active),–
CN(c1ncccc1CNc1nc(Nc2ccc3c(c2)CC(=O)N3)ncc1C(F)(F)F)S(C)(=O)=O,9.35 µM (active),–
Cc1ccc(-c2ncn(-c3ccc(Nc4nccc(-c5cccc(N6CCOCC6)c5)n4)cc3)n2)cn1,0.0833 µM (active),–
